Usually inhibition stands for the change of the read-out against control, counted positive when it falls.

The test has as its system Potassium Channel [KATP]. Nature of the test: CYP450 and receptor off-target profile – biochemical, Ricerca HitProfilingScreen, selectivity assay for S1P4 agonist project, late-stage follow-up (AID 504400). The following applies: Ricerca radioligand binding/enzyme panel plus CYP450, at 10 µM, active compounds read high.

Structures are written as SMILES. A number with no mark means an inactive call. The rule behind the calls is not given here.

With `Clc1ccc(OCCOc2ccc(Br)nc2Br)c(Cl)c1`, the inhibition is 20%.

The record behind these values is PubChem BioAssay AID504400 (The Scripps Research Institute Molecular Screening Center, 2011).
